An excerpt weighted towards active compounds, which were near 3.2% of everything screened.
SSB-PriA inh: K. pneumoniae PriA-SSBct interaction inhibition. AlphaScreen SSBct-PriA binding, biotinylated peptide. inhibition, % at 33 µM. 430,000 compounds, 0.6% hits. AID 1272365; in the data active means inhibition mostly above about 37%, no sharp cut-off; inactive means mostly below about 20%
FBA Mtb inh: inhibitors of M. tuberculosis fructose-bisphosphate aldolase | P9WQA3 | 360,000 compounds, 2.3% hits | inhibition, % at 1 µM | purified M. tuberculosis FBA, fluorescence read-out
UGM FP inh: inhibitors of M. tuberculosis UDP-galactopyranose mutase; P9WIQ1; purified UGM, fluorescence polarization probe displacement; inhibition, % at 10 µM; 320,000 compounds, 0.06% hits; AID 504406; in the data active means inhibition above about 10%, passing the limit was not always enough
Rv3671c protease: Rv3671c (M. tuberculosis) protease inhibition; inhibition, % at 5.96 µM; AID 2606; 320,000 compounds, 0.048% hits; P9WHR9; in the data active means inhibition above about 38%;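 further: extracellular domain of Rv3671c used as enzyme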
Target sequence (P9WHR9 whole entry, looked up, the tested form may be a part): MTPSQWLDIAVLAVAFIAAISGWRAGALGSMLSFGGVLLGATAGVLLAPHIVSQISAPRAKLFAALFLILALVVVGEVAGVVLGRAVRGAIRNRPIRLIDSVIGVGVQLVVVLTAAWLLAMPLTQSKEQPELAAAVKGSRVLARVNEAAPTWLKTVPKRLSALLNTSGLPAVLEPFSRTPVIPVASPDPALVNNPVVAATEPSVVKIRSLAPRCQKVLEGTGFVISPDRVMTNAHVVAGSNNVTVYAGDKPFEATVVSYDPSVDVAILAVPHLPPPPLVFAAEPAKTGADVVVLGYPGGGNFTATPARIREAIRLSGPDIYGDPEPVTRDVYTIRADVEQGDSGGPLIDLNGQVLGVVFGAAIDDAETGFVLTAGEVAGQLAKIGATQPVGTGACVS
GDH-TPI counter-1: GDH-TPI coupled enzyme inhibition counter-screen. GDH-TPI coupled enzyme counterscreen, NADH absorbance. inhibition, % at 4.8 µM. 360,000 compounds, 1.2% hits. AID 588335; in the data active means inhibition above about 30%
Mtb betalactam: beta-lactam sensitization of Mtb H37Rv; M. tuberculosis H37Rv growth with meropenem, percent inhibition; inhibition, % at 25 µM; 330,000 compounds, 0.27% hits; AID 434955; call rule not given here;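 further: growth measured after seven days incubation then overnight dye step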
Mtb FBA confirm: Mtb FBA inhibition, confirmed. inhibition, % at 1 µM. purified M. tuberculosis FBA, fluorescence read-out. shares compounds with FBA Mtb inh. 5,600 compounds, 78% hits
GDH-TPI counter-2: counter-screen for M. tuberculosis FBA inhibitors: GDH-TPI coupled enzyme inhibition; shares compounds with FBA Mtb inh; GDH-TPI coupled enzyme counterscreen, fluorescence; inhibition, % at 1 µM; 5,600 compounds, 81% hits; AID 652141; in the data active means inhibition above about 10%
GDH-TPI DR: GDH-TPI dose response counter-screen for Mtb FBA | shares compounds with FBA Mtb inh | GDH-TPI coupled enzyme assay, fluorescence, artifact counterscreen | IC50, µM | 170 compounds, 79% hits | AID 652145; call rule not given here
A number is an active result; - = inactive; . = not tested or not shown; + = active, no number. Unless noted, no stated cut-off is given here; in the data, active means inhibition above about 27%; inactive means the rest.

SMILES | SSB-PriA inh | FBA Mtb inh | UGM FP inh | Rv3671c protease | GDH-TPI counter-1 | Mtb betalactam | Mtb FBA confirm | GDH-TPI counter-2 | others
COC(=O)c1oc2ccccc2c1N | - | - | - | - | - | - | . | .
CC(=O)c1ccc(NC(=O)c2onc(C)c2Cl)cc1 | - | - | - | - | - | - | . | .
CCN(CC)C(=O)CSc1nc2c(sc(=S)n2-c2ccccc2)c(=O)n1-c1ccccc1OC | - | - | . | . | - | . | . | .
COC(=O)Nc1ccc(S(=O)(=O)NCC(C)(O)C2CC2)cc1 (stereo not given) | - | . | . | . | . | . | . | .
O=C(NCCn1cnc2ccsc2c1=O)c1cc2cc(Cl)ccc2[nH]1 | - | . | . | . | . | . | . | .
O=C(NCCc1cccs1)C1CCN(S(=O)(=O)N2CCCC2)CC1 | - | . | . | . | . | . | . | .
CCCN(CCC)CCCNC(=O)c1cc2c(=O)[nH]c3ccccc3c2s1 | - | 70 | - | - | - | - | + | 194
CCCOc1ccc(-c2nnc(-c3ccco3)o2)cc1 | - | 60.1 | - | - | - | - | 50.4 | 36.2
COc1ccc(Cl)cc1NC(=O)CSc1nnc2n(CCC(C)C)c(=O)c3ccccc3n12 | - | . | . | . | . | . | . | .
Clc1ccc(-c2nnc(N3CCOCC3)o2)cc1 | - | 40 | - | - | - | - | 92 | 56
O=C(COc1ccc([N+](=O)[O-])cc1)NCc1cccnc1 | - | - | - | - | - | - | . | .
Fc1ccc(-n2nnc(-c3ccccc3Br)n2)cc1 | - | - | - | - | - | - | . | .
COc1ccccc1-c1cc(NC(C)=O)c2ncc(-c3ccc(S(C)(=O)=O)cc3)n2c1 | . | 58.5 | . | . | - | . | 71.4 | 61.7
Cc1nc2ccc(NC(=O)N3CCCCC3)cc2nc1C | - | 62.7 | - | - | - | - | 159.3 | 129.8
NC(=O)c1ccsc1NC(=O)COC(=O)c1ccccc1NCc1ccco1 | - | 59 | - | - | - | - | 50 | 32
CCC(NC(=O)OC(C)(C)C)C(=O)Oc1ccc2c3c(c(=O)oc2c1)CCC3 (stereo not given) | - | . | - | - | - | - | . | .
CS(=O)(=O)Cc1cc(Sc2ccccc2)nc(-c2ccncc2)n1 | - | 34 | - | - | - | - | - | -
O=C(Cn1nc(-c2ccc3c(c2)OCO3)ccc1=O)N1CCN(c2ccccc2)CC1 | - | . | . | . | . | . | . | .
COc1ccc(-c2oc3ccc(N4CCOCC4)cc3c2C#CCO)cc1 | - | 33 | - | - | 47 | - | 48 | 35
COc1ccc(C(N)=NOC(=O)CC2CCCCC2)cc1OC | - | . | . | . | . | . | . | .
O=C(CCN1C(=O)/C(=C/c2ccccc2Cl)SC1=S)NC1C=CS(=O)(=O)C1 (stereo not given) | - | - | - | - | - | - | . | .
Cn1c(=O)c2c(nc(NCc3ccc4c(c3)OCO4)n2Cc2ccccc2Cl)n(C)c1=O | - | - | - | - | - | - | . | .
CN(C)c1ccc(-c2ccnc3c2CC(C)(C(=O)NCc2ccccc2)O3)cc1 (stereo not given) | . | 48.8 | . | . | - | . | - | -
CC(=O)Nc1ccc(S(=O)(=O)Nc2nc3ccccc3nc2Nc2cccc(O)c2)cc1 | - | 75 | - | - | - | - | 72 | 58
Cc1ccccc1-n1c(C)cc(C=NNC(=O)c2ccncc2)c1C | - | . | . | . | . | . | . | .
SMILES | SSB-PriA inh | FBA Mtb inh | UGM FP inh | Rv3671c protease | GDH-TPI counter-1 | Mtb betalactam | Mtb FBA confirm | GDH-TPI counter-2 | others
CCc1ccc(N(C)S(=O)(=O)c2ccsc2-c2nc(-c3cc(OC)cc(OC)c3)no2)cc1 | - | . | . | . | . | . | . | .
Cc1ccc2oc(-c3cccc(N)c3)nc2c1 | - | 78 | - | - | - | - | 63 | 58
CC(C)(C)OC(=O)N/N=C\C=C\c1ccc2c(c1)OCO2 | . | - | - | - | - | - | . | .
COc1ccc2cc(C#N)c(N3CCOCC3)nc2c1 | - | 37 | - | - | - | - | 66 | 63
CN(Cc1cc(Cl)cc(Cl)c1)[C@H]1C[C@H]2c3[nH]c4ccccc4c3CCN2C(=O)[C@H]1CO | . | - | . | . | - | . | . | .
CCCC1NC(C(=O)O)Cc2c1[nH]c1ccccc21 (stereo not given) | - | 28.8 | - | . | - | - | 36.3 | 35.1
CCOC(CCNC(=O)c1cc2c(=O)[nH]c3ccccc3c2s1)OCC | - | - | - | - | - | - | . | .
Cc1ccc2cc(C#N)c(N3CCCN(C(=O)C4CCCO4)CC3)nc2c1 (stereo not given) | - | - | - | - | - | - | . | .
Cc1cc(C)n(-c2nc(NCC(C)O)c3c4c(sc3n2)COC(C)(C)C4)n1 (stereo not given) | - | 55.8 | - | - | - | - | 75.2 | 64.0
CCCNC(=O)C(=O)NCC1CCCN1CC (stereo not given) | - | 29.1 | - | - | - | - | - | 12.6
Cc1nc(SCC(=O)N2CCN(c3ccccc3)CC2)c2oc3ccccc3c2n1 | - | 31 | - | - | - | - | + | +
O=S(=O)(N=C(Nc1ccccc1)c1ccccc1)c1cccs1 | - | . | . | . | . | . | . | .
Cc1cc(=O)oc2cc(OCC(=O)OC(C)C(=O)Nc3ccc(S(N)(=O)=O)cc3)ccc12 (stereo not given) | - | 33 | - | - | - | - | 82 | 66
COc1cn(CC(=O)NCc2ccccc2Cl)c(CSc2nccn2C)cc1=O | - | . | . | . | . | . | . | .
COc1cc(C(=O)O[C@H]2CC(C)=CCC[C@@]3(C)O[C@@H]3[C@H](O)[C@@H]2C(C)C)cc(OC)c1OC | - | . | . | . | . | . | . | .
CC[C@@H]1C(c2cccc(Cl)c2)=NN(c2ccc(Br)cc2)[C@H]1C(=O)N1CCOC1=O | - | 55 | . | . | - | . | 60 | 43
C=CCn1c(SCC(=O)Nc2ccc(-c3nc4ccc(C)cc4s3)cc2)nnc1-c1ccccc1 | - | 41 | - | - | - | - | + | +
C=C(C)COc1ccc2c(CC)cc(=O)oc2c1C | - | - | - | - | - | - | . | .
CCOC(=O)/C(C#N)=C1\C(=O)N(Cc2ccccc2)c2ccccc21 | - | - | - | - | - | - | . | .
O=C(Nc1cccc2ccccc12)N1CC=CCC1 | - | 40.4 | - | - | - | - | - | -
CCOc1nc(-c2ccc(OC)cc2)ccc1-c1noc(C)n1 | - | 76.2 | - | - | - | - | 91.7 | 77.6
COc1ccc2c(COC(=O)CNC(=O)C34CC5CC(CC(C5)C3)C4)cc(=O)oc2c1 | - | 85 | - | - | - | - | + | 167
O=C(NCc1cccnc1-c1ccsc1)Nc1c(F)cccc1F | - | . | . | . | . | . | . | .
Cc1noc(-c2c(NC(=O)c3ccc(C(F)(F)F)nc3)sc3c2CCOC3)n1 | - | . | . | . | . | . | . | .
COc1ccc2sc(N(CCN(C)C)C(=O)/C=C/c3cccs3)nc2c1 | - | - | - | - | - | - | . | .
COc1cccc(-c2nnc(-c3ccco3)o2)c1 | - | 61.5 | . | - | - | - | + | +
CCC(C)Sc1ccc(-c2nc3ccccn3c2NCc2ccccc2)cc1OC (stereo not given) | - | 41 | - | - | - | - | 116 | 90
